# Measured values published in PubChem BioAssay (Tox21).
# Values joined by “and” are separate entries in the source; they are usually repeats but may differ in a detail not shown here. Identical values can stand only once. Results filed as inconclusive are left out. A call without a number means that no potency is given here. Where a structure was tested more than once in an assay, its records may differ in their call. Active and inactive are the calls of the source. Unless noted, calls follow the shape of the dose curve; as a rule, active = well fitted curve in the direction sought with a large enough effect in the repeat runs; inconclusive = weak or mixed curves; inactive = no such curve, though single readings can be large; an effect the other way counts as inactive or inconclusive.
# Tests used:
# [1] = A CellTox Green Cytotoxicity Assay to monitor cytotoxicity in HEK293 cells - 32 hour (AID 1224881); also: nearly all actives have a fitted effect of over 40% in size; also: potency is read from the fitted curve at half-maximal effect
# In short: (§1)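 Dead-cell fluorescence measured kinetically: asymmetric cyanine dye, HEK293, 600 cells/well, 5 h settle, 23 nL cpd/DMSO, 37 C, reads 0–40 h every 8 h.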
# [2] = A CellTox Green Cytotoxicity Assay to monitor cytotoxicity in HepG2 cells - 32 hour (AID 1224883); also: nearly all actives have a fitted effect of over 50% in size; also: potency is read from the fitted curve at half-maximal effect
# In short: (§2)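 First, HepG2 cells (600/well) mixed with reagent were plated; second, after 5 h at 37 C they received compounds via pintool; third, fluorescence was measured at 0 h through 40 h at 8 h intervals.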
# [3] = A CellTox Green Cytotoxicity Assay to monitor cytotoxicity in HEK293 cells - 8 hour (AID 1224884); also: nearly all actives have a fitted effect of over 35% in size; also: potency is read from the fitted curve at half-maximal effect
# In short: as §1
# [4] = qHTS RealTime-Glo MT Cell Viability Assay in HepG2 cells - 16 hour (AID 1224885); also: nearly all actives have a fitted effect of over 50% in size; also: potency is read from the fitted curve at half-maximal effect
# In short: (§3)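 Tox21 10K library screened in qHTS format on HepG2 cells carrying RealTime-Glo reagents. Compounds were added after a 5 h preincubation, and the luminescent signal from continuous culture was measured repeatedly during 40 h treatment.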
# [5] = qHTS RealTime-Glo MT Cell Viability Assay in HEK293 cells - 24 hour (AID 1224886); also: nearly all actives have a fitted effect of over 50% in size; also: potency is read from the fitted curve at half-maximal effect; as to activity change, negative = cytotoxicity: top concentration of the series differs between compounds
# In short: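 Luminescence generated by NanoLuc from substrate produced by living HEK293 cells served as the viability signal. Each value reflects the reading at its stated time point during continuous 40 h compound exposure at 37 C.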
# [6] = qHTS RealTime-Glo MT Cell Viability Assay in HEK293 cells - 8 hour (AID 1224887); also: nearly all actives have a fitted effect of over 50% in size; also: potency is read from the fitted curve at half-maximal effect; as to activity change, negative = cytotoxicity: top concentration of the series differs between compounds
# In short: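 600 HEK293 cells per well, dispensed already mixed with RealTime-Glo MT reagents. Compound dosing came 5 h later. The same wells were read for luminescence at 0, 8, 16, 24, 32 and 40 h of exposure at 37 C.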
# [7] = A CellTox Green Cytotoxicity Assay to monitor cytotoxicity in HEK293 cells - 16 hour (AID 1224888); also: nearly all actives have a fitted effect of over 35% in size; also: potency is read from the fitted curve at half-maximal effect
# In short: as §1
# [8] = qHTS RealTime-Glo MT Cell Viability Assay in HepG2 cells - 0 hour (AID 1224889); also: nearly all actives have a fitted effect of over 50% in size
# In short: as §3
# [9] = A CellTox Green Cytotoxicity Assay to monitor cytotoxicity in HepG2 cells - 8 hour (AID 1224890); also: nearly all actives have a fitted effect of over 45% in size; also: potency is read from the fitted curve at half-maximal effect
# In short: as §2
# [10] = qHTS assay to identify small molecule antagonists of the estrogen receptor alpha (ER-alpha) signaling pathway using the BG1 cell line in the presence of 0.1 nM 17-beta-estradiol - cell viability counter screen (AID 1259241); also: nearly all actives have a fitted effect of over 40% in size
# In short: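 VM7Luc4E2, 4,000 cells/well, phenol red-free medium + 10% charcoal-stripped FBS; 24 hr plating; cpd + 0.1 nM E2 final, 22 hr 37C/5% CO2; CellTiter-Fluor 30 min, fluorescence.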
# [11] = qHTS assay to identify small molecule antagonists of the androgen receptor (AR) signaling pathway using the MDA cell line in the presence of 0.5 nM R1881 - cell viability counter screen (AID 1259242); also: nearly all actives have a fitted effect of over 45% in size; also: potency is read from the fitted curve at half-maximal effect
# In short: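 qHTS format. MDA-kb2 (MMTV-luc, AR/GR responsive) + cpd + 0.5 nM R1881 final, 16 hr 37C/0% CO2 → CellTiter-Fluor 30 min → fluorescence intensity.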
# [12] = target: Estrogen receptor (Homo sapiens) (UniProt P03372); experiment: qHTS assay to identify small molecule antagonists of the estrogen receptor alpha (ER-alpha) signaling pathway using the BG1 cell line in the presence of 0.1 nM 17-beta-estradiol (AID 1259244); also: nearly all actives have a fitted effect of over 50% in size; also: potency is read from the fitted curve at half-maximal effect
# Chain of Estrogen receptor (Homo sapiens) (P03372 whole entry, looked up): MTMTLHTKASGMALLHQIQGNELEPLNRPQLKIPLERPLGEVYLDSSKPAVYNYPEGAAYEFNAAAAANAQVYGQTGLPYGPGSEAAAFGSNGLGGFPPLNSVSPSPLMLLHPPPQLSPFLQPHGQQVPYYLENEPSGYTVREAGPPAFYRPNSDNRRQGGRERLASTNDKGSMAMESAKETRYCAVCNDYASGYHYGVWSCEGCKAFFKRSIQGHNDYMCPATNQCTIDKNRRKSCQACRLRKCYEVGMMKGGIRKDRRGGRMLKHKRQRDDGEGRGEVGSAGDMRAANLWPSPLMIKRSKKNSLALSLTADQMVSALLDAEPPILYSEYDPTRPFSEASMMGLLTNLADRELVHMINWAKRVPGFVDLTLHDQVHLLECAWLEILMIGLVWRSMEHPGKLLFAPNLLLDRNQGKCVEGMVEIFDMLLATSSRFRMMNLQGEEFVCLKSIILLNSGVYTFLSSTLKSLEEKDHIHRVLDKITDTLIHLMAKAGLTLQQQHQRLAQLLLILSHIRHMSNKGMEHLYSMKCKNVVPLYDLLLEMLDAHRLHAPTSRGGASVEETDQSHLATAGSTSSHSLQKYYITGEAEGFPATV
# In short: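 Reporter is a stably transfected luciferase under four estrogen responsive elements in VM7Luc4E2 cells expressing native full-length ER-alpha; inhibition of 0.1 nM (final) 17beta-estradiol-driven signal over 22 h is read by luminescence.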
# [13] = qHTS assay to identify small molecule HDAC inhibitors (AID 1259364); also: potency is read from the fitted curve at half-maximal effect;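 also: wild-type HCT-116 cells with endogenous class I/II HDAC activity; nearly all actives have a fitted effect of over 45% in size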
# In short: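 Quantitative high-throughput format: overnight-seeded HCT-116 cells got compounds for 2 hr at 37C; HDAC-Glo I/II reagent added, 30 min RT, luminescence measured.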
# [14] = qHTS assay to identify small molecule HDAC inhibitors - cell viability counter screen (AID 1259365)
# In short: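 Luminescence from CellTiter-Glo, developed 30min at room temperature, reports viability of wild-type HCT-116 cells treated 2hr with compounds at 37 C and 5% CO2 after overnight plating.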
# [15] = qHTS assay to identify small molecule agonists of the sonic hedgehog signaling (Shh) pathway - cell viability counter screen (AID 1259366); also: nearly all actives have a fitted effect of over 50% in size; also: potency is read from the fitted curve at half-maximal effect
# In short: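 Cytotoxicity counter screen run in the same wells as the Shh reporter assay. NIH/3T3 cells carrying a Gli1 response element–driven luciferase were treated with DMSO-dissolved compounds for 24hr, and live-cell protease activity was measured with CellTiter-Fluor.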
# [16] = qHTS assay to identify small molecule antagonists of the sonic hedgehog signaling (Shh) pathway - cell viability counter screen (AID 1259367); also: nearly all actives have a fitted effect of over 55% in size; also: potency is read from the fitted curve at half-maximal effect
# In short: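 Fluorescence read-out (CellTiter-Fluor, 1 hr at 37C) taken after 23 hr compound treatment of 3T3 Gli1-Luc cells stimulated with conditioned medium. Cells were seeded at 2,000 per well and pre-incubated 4 hr.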
# [17] = qHTS assay to identify small molecule agonists of the sonic hedgehog signaling (Shh) pathway (AID 1259368; calls by dose curve;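 also: NIH/3T3-derived 3T3Gli1-Luc cells carrying a stable Gli1-driven firefly luciferase reporter; series mostly up to about 92 µM; nearly all actives have a fitted effect of over 15% in size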)
# In short: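 Quantitative high-throughput format using a Gli1-driven firefly luciferase reporter line derived from NIH/3T3 cells. After a 24 hr compound treatment at 37 C and 5% CO2, luminescence reported Gli1 response element activity.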
# [18] = A CellTox Green Cytotoxicity Assay to monitor cytotoxicity in HepG2 cells - 0 hour (AID 1224882); also: nearly all actives have a fitted effect of over 35% in size; also: potency is read from the fitted curve at half-maximal effect
# In short: as §2
# [19] = qHTS assay to identify small molecule phospholipidosis (PLD) inducers (AID 1259344; active = well fitted curve in the direction sought with a large enough effect; an effect the other way counts as inactive or inconclusive)
# In short: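 Read-out is LipidTOX Red fluorescence (ex 595/em 615) imaged in HepG2 cells after 24 h compound exposure at 37 C, with Hoechst nuclear counterstain (ex 352/em 461) allowing per-cell normalisation.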
# [20] = target: Androgen receptor (Homo sapiens) (UniProt P10275); experiment: qHTS assay to identify small molecule antagonists of the androgen receptor (AR) signaling pathway using the MDA cell line in the presence of 0.5 nM R1881 (AID 1259243); also: nearly all actives have a fitted effect of over 50% in size; also: potency is read from the fitted curve at half-maximal effect
# Chain of Androgen receptor (Homo sapiens) (P10275 whole entry, looked up): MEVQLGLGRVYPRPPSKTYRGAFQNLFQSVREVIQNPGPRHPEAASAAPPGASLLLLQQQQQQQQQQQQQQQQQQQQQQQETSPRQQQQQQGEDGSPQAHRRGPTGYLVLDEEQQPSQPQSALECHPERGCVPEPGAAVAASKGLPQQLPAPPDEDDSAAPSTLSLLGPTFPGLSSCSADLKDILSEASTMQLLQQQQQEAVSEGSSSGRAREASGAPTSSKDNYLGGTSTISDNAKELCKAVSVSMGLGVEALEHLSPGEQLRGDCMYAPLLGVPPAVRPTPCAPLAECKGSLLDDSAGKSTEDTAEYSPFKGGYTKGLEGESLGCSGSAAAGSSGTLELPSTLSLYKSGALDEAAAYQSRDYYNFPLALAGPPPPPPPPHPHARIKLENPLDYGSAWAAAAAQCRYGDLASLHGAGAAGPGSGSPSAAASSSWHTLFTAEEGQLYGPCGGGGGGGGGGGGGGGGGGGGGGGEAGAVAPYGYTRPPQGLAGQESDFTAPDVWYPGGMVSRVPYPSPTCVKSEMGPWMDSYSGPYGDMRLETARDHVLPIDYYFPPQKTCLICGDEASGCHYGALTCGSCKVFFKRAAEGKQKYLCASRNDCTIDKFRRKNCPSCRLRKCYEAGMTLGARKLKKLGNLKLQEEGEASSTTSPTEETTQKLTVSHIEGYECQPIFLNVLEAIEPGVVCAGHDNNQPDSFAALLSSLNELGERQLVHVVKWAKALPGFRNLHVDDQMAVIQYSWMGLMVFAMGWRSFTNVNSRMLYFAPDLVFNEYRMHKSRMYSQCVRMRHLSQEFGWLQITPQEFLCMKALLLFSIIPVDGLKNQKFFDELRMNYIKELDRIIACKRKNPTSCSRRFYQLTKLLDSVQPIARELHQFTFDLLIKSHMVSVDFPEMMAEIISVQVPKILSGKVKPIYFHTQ
# In short: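 Antagonist mode quantitative HTS in MDA-kb2 MMTV-luciferase cells, agonist R1881 at 0.5 nM final, 16 hr exposure at 37C and 0% CO2, luminescent detection.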
smiles,measurement,setting,value
Cc1cccc(C)c1,Potency,[1],inactive
same,Potency,[2],inactive
same,Potency,[3],inactive
same,Potency,[4],inactive
same,Potency,[5],inactive
same,Potency,[6],inactive
same,Potency,[7],inactive
same,Potency,[8],inactive
same,Potency,[9],inactive
same,Potency,[10],inactive
same,Potency,[11],inactive
same,Potency,[12],inactive
same,Potency,[13],inactive
same,Potency,[14],inactive
same,Potency,[15],inactive
same,Potency,[16],inactive
same,outcome,[17],inactive
O=C1NS(=O)(=O)c2ccccc21,Potency,[1],inactive
same,Potency,[18],inactive
same,Potency,[2],inactive
same,Potency,[3],inactive
same,Potency,[4],inactive
same,Potency,[5],inactive
same,Potency,[6],inactive
same,Potency,[7],inactive
same,Potency,[8],inactive
same,Potency,[9],inactive
same,Potency,[10],inactive
same,Potency,[11],inactive
same,Potency,[19],inactive
same,Potency,[13],inactive
same,Potency,[14],inactive
same,Potency,[15],inactive
same,Potency,[16],inactive
same,outcome,[17],inactive
Nc1ccc(S(N)(=O)=O)cc1,Potency,[1],inactive
same,Potency,[18],inactive
same,Potency,[2],inactive
same,Potency,[3],inactive
same,Potency,[4],inactive
same,Potency,[5],inactive
same,Potency,[6],inactive
same,Potency,[7],inactive
same,Potency,[9],inactive
same,Potency,[10],inactive
same,Potency,[11],inactive
same,Potency,[19],inactive
same,Potency,[13],inactive
same,Potency,[14],inactive
same,Potency,[15],inactive
same,Potency,[16],inactive
same,outcome,[17],inactive
C1CCC(C(CC2CCCCN2)C2CCCCC2)CC1 (centres undefined),Potency,[1],19 µM (active)
same,Potency,[18],inactive
same,Potency,[2],5.35 µM (active)
same,Potency,[3],26.8 µM (active)
same,Potency,[4],8.49 µM (active)
same,Potency,[5],16.9 µM (active)
same,Potency,[6],23.9 µM (active)
same,Potency,[7],23.9 µM (active)
same,Potency,[9],23.9 µM (active)
same,Potency,[10],inactive
same,Potency,[11],26.6 µM (active)
same,Potency,[19],inactive
same,Potency,[13],inactive
same,Potency,[14],inactive
same,Potency,[15],13.3 µM (active)
same,outcome,[17],inactive
CCc1nc(N)nc(N)c1-c1ccc(Cl)cc1,Potency,[1],inactive
same,Potency,[18],inactive
same,Potency,[2],inactive
same,Potency,[3],inactive
same,Potency,[4],inactive
same,Potency,[5],inactive
same,Potency,[6],inactive
same,Potency,[7],inactive
same,Potency,[9],inactive
same,Potency,[10],inactive
same,Potency,[11],inactive
same,Potency,[12],31.1 µM (active) and 48.6 µM (active)
same,Potency,[19],inactive
same,Potency,[13],inactive
same,Potency,[15],inactive
same,Potency,[16],inactive
same,outcome,[17],inactive
CN(C)CCOC(C)(c1ccccc1)c1ccccn1 (centres undefined),Potency,[1],inactive
same,Potency,[18],inactive
same,Potency,[2],inactive
same,Potency,[3],inactive
same,Potency,[4],inactive
same,Potency,[5],inactive
same,Potency,[6],inactive
same,Potency,[7],inactive
same,Potency,[9],inactive
same,Potency,[10],inactive
same,Potency,[11],inactive
same,Potency,[19],inactive
same,Potency,[13],inactive
same,Potency,[15],inactive
same,Potency,[16],inactive
same,outcome,[17],inactive
Nc1ccc2c(c1)CN1C(=O)c3ccccc3C1=N2,Potency,[1],10.4 µM (active)
same,Potency,[18],10.4 µM (active)
same,Potency,[2],10.4 µM (active)
same,Potency,[3],10.4 µM (active)
same,"activity change, negative = cytotoxic",[4],-5.66% [at 15.8 µM] (inactive)
same,Potency,[5],9.28 µM (active)
same,Potency,[7],10.4 µM (active)
same,"activity change, negative = cytotoxicity",[8],4.86% [at 15.8 µM] (inactive)
same,Potency,[9],10.4 µM (active)
same,"activity, negative = inhibition",[20],57.2% [at 19 µM] (inactive)
same,Potency,[12],3.26 µM (active)
same,Potency,[13],326 nM (active)
Cc1ccc(S(=O)(=O)O)cc1,Potency,[1],inactive
same,Potency,[18],inactive
same,Potency,[2],inactive
same,Potency,[3],inactive
same,Potency,[4],inactive
same,Potency,[5],inactive
same,Potency,[6],inactive
same,Potency,[7],inactive
same,Potency,[8],inactive
same,Potency,[9],inactive
same,Potency,[10],inactive
same,Potency,[11],inactive
same,Potency,[13],inactive
same,Potency,[15],inactive
same,Potency,[16],inactive
same,outcome,[17],inactive
NC(=O)c1cccnc1,Potency,[1],inactive
same,Potency,[2],inactive
same,Potency,[3],inactive
same,Potency,[4],inactive
same,Potency,[5],inactive
same,Potency,[6],inactive
same,Potency,[7],inactive
same,Potency,[8],inactive
same,Potency,[9],inactive
same,Potency,[10],inactive
same,Potency,[11],inactive
same,Potency,[12],inactive
same,Potency,[19],inactive
same,Potency,[13],inactive
same,Potency,[14],inactive
same,Potency,[15],inactive
same,Potency,[16],inactive
same,outcome,[17],inactive
CCCCOC(=O)c1ccc(O)cc1,Potency,[1],inactive
same,Potency,[18],inactive
same,Potency,[2],inactive
same,Potency,[3],inactive
same,Potency,[4],inactive
same,Potency,[5],22.1 µM (active) and 19.5 µM (active)
same,Potency,[6],inactive
same,Potency,[7],inactive
same,Potency,[9],inactive
same,Potency,[10],inactive
same,Potency,[11],inactive
same,Potency,[20],inactive
same,Potency,[19],inactive
same,Potency,[13],27.6 µM (active) and 30.6 µM (active)
same,Potency,[14],inactive
same,Potency,[15],inactive
same,Potency,[16],inactive
same,outcome,[17],inactive
CCCCCCc1ccc(O)cc1O,Potency,[1],49.1 µM (active) and 49 µM (active) and inactive
same,Potency,[18],inactive
same,Potency,[2],49.1 µM (active) and 38.9 µM (active) and 21.3 µM (active)
same,Potency,[3],inactive
same,Potency,[4],inactive
same,Potency,[5],19.6 µM (active) and 11 µM (active)
same,Potency,[6],15.5 µM (active) and 9.77 µM (active)
same,Potency,[7],inactive
same,Potency,[9],inactive and 49 µM (active)
same,Potency,[10],inactive
same,Potency,[11],inactive
same,Potency,[20],43.4 µM (active) and 48.6 µM (active) and 23.7 µM (active)
same,Potency,[19],inactive
same,Potency,[13],inactive
same,Potency,[15],48.7 µM (active) and 61.1 µM (active) and inactive
same,Potency,[16],61.1 µM (active) and inactive
same,outcome,[17],inactive
CC(=O)CC(c1ccccc1)c1c(O)c2ccccc2oc1=O (centres undefined),Potency,[1],inactive
same,Potency,[2],inactive
same,Potency,[3],inactive
same,Potency,[4],inactive
same,Potency,[5],inactive
same,Potency,[6],inactive
same,Potency,[7],inactive
same,Potency,[8],inactive
same,Potency,[9],inactive
same,Potency,[10],inactive
same,Potency,[11],inactive
same,Potency,[19],inactive
same,Potency,[13],inactive
same,Potency,[14],inactive
same,Potency,[15],inactive
same,Potency,[16],68.9 µM (active) and inactive
same,outcome,[17],inactive
